Results reported in PubChem BioAssay (NCI).
This is part of a sample that, as a whole, favours compounds with a hit. Of some 83,000 tested, about 20% had one in any assay.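 Plates (96-well) were seeded with cells, treated with compound at one concentration, and incubated for 48 hours before percent growth was determined.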 Values without a mark were called inactive. The source made the active and inactive calls. The calls were made as follows: active = growth percent below 10; inactive = the rest.

Assays:
Assay in all cases: NCI-60 one-dose screen, 48 h (100 = growth as untreated, 0 = no growth, -100 = all killed)
Details in all cases: 10 µM unless noted
NCI-H23 lung = tested on: NCI-H23 lung
NCI-H226 lung = tested on: NCI-H226 lung
NCI-H322M lung = tested on: NCI-H322M lung
HOP-62 NSCLC = tested on: HOP-62 NSCLC
NCI-H460 lung = tested on: NCI-H460 lung
HOP-92 NSCLC = tested on: HOP-92 NSCLC
NCI-H522 lung = tested on: NCI-H522 lung
A549/ATCC NSCLC = tested on: A549/ATCC NSCLC
786-0 renal = tested on: 786-0 renal
COLO 205 colon = tested on: COLO 205 colon
DU-145 prostate = tested on: DU-145 prostate
K-562 leukemia = tested on: K-562 leukemia
MALME-3M melanoma = tested on: MALME-3M melanoma
MDA-MB-231 breast = tested on: MDA-MB-231 breast
RXF 393 renal = tested on: RXF 393 renal
SF-268 CNS = tested on: SF-268 CNS
SF-295 CNS = tested on: SF-295 CNS
SF-539 CNS = tested on: SF-539 CNS
M14 melanoma = tested on: M14 melanoma

CC1CCc2c(sc(NC(=O)CSc3nnc4ccccn34)c2C(N)=O)C1 (configuration not stated)
growth (NCI-H23 lung): 109% | growth (NCI-H226 lung): 103% | growth (NCI-H322M lung): 121% | growth (HOP-62 NSCLC): 110% | growth (NCI-H460 lung): 106% | growth (HOP-92 NSCLC): 97.8% | growth (NCI-H522 lung): 108% | growth (A549/ATCC NSCLC): 118% | growth (786-0 renal): 115% | growth (COLO 205 colon): 126% | growth (DU-145 prostate): 144% | growth (K-562 leukemia): 117% | growth (MALME-3M melanoma): 181% | growth (MDA-MB-231 breast): 102% | growth (RXF 393 renal): 1.36% (active) | growth (SF-268 CNS): 109% | growth (SF-295 CNS): 93.6% | growth (SF-539 CNS): 137% | growth (M14 melanoma): 117%

O=[N+]([O-])c1ccc(S(=O)(=O)N2CCN(c3ccnc4cc(Cl)ccc34)CC2)c([N+](=O)[O-])c1
growth (NCI-H23 lung): 97.2% | growth (NCI-H226 lung): 83.7% | growth (NCI-H322M lung): 107% | growth (HOP-62 NSCLC): 96.4% | growth (NCI-H460 lung): 99.2% | growth (HOP-92 NSCLC): 82.1% | growth (NCI-H522 lung): 46.1% | growth (A549/ATCC NSCLC): 99.2% | growth (786-0 renal): 80.8% | growth (COLO 205 colon): 91.4% | growth (DU-145 prostate): 92.3% | growth (K-562 leukemia): 18% | growth (MALME-3M melanoma): 76.2% | growth (MDA-MB-231 breast): 85.3% | growth (RXF 393 renal): 74% | growth (SF-268 CNS): 86% | growth (SF-295 CNS): 100% | growth (SF-539 CNS): 93.5% | growth (M14 melanoma): 92.2%

CCOP(=O)(CCN1CCN(CCCCCOc2cc3c(cc2OC)C(=O)N2CCC[C@H]2C=N3)CC1)OCC
growth (NCI-H23 lung): 104% | growth (NCI-H226 lung): 114% | growth (NCI-H322M lung): 140% | growth (HOP-62 NSCLC): 109% | growth (NCI-H460 lung): 75.5% | growth (HOP-92 NSCLC): -47.9% (active) | growth (NCI-H522 lung): 62.7% | growth (A549/ATCC NSCLC): 93.9% | growth (786-0 renal): 99.1% | growth (COLO 205 colon): 71.4% | growth (DU-145 prostate): 91.5% | growth (K-562 leukemia): 35.7% | growth (MALME-3M melanoma): 119% | growth (MDA-MB-231 breast): 74.3% | growth (RXF 393 renal): 46% | growth (SF-268 CNS): 57% | growth (SF-295 CNS): 97.3% | growth (SF-539 CNS): 53.5% | growth (M14 melanoma): 91.8%

O=C1CCC/C=C\C[C@H]2C=CC(=O)/C2=C/C[C@H](C/C=C\CC(F)(F)F)O1
growth (NCI-H23 lung): -8.61% (active) | growth (NCI-H226 lung): 8.07% (active) | growth (NCI-H322M lung): 17.5% | growth (HOP-62 NSCLC): -11.7% (active) | growth (NCI-H460 lung): -30.5% (active) | growth (HOP-92 NSCLC): -24.4% (active) | growth (NCI-H522 lung): -50.8% (active) | growth (A549/ATCC NSCLC): 1.72% (active) | growth (786-0 renal): -73.9% (active) | growth (COLO 205 colon): -44.4% (active) | growth (DU-145 prostate): -3.69% (active) | growth (K-562 leukemia): 3.68% (active) | growth (MALME-3M melanoma): -12% (active) | growth (MDA-MB-231 breast): 17.7% | growth (RXF 393 renal): -85.4% (active) | growth (SF-268 CNS): -1.48% (active) | growth (SF-295 CNS): -19.7% (active) | growth (SF-539 CNS): -40.1% (active) | growth (M14 melanoma): -15.2% (active)

CN1CCN(CCCOc2ccc3nc(Nc4ccc(C(F)(F)F)c(Cl)c4)ccc3c2)CC1
growth (NCI-H23 lung): 38.1% | growth (NCI-H226 lung): 54.1% | growth (NCI-H322M lung): -5.95% (active) | growth (HOP-62 NSCLC): -21.7% (active) | growth (NCI-H460 lung): -40% (active) | growth (HOP-92 NSCLC): 7.32% (active) | growth (NCI-H522 lung): -37.8% (active) | growth (A549/ATCC NSCLC): 3.9% (active) | growth (786-0 renal): -60.9% (active) | growth (COLO 205 colon): -77.9% (active) | growth (DU-145 prostate): 20.1% | growth (K-562 leukemia): -47.2% (active) | growth (MALME-3M melanoma): -47.1% (active) | growth (MDA-MB-231 breast): -53.3% (active) | growth (RXF 393 renal): 6.61% (active) | growth (SF-268 CNS): 11.5% | growth (SF-295 CNS): -52.8% (active) | growth (SF-539 CNS): -49% (active) | growth (M14 melanoma): -19.8% (active)

COc1cc(C(=O)CCCl)ccc1O
growth (NCI-H23 lung): 91.8% | growth (NCI-H226 lung): 88.9% | growth (NCI-H322M lung): 106% | growth (HOP-62 NSCLC): 112% | growth (NCI-H460 lung): 106% | growth (HOP-92 NSCLC): 95.6% | growth (NCI-H522 lung): -24.2% (active) | growth (A549/ATCC NSCLC): 102% | growth (786-0 renal): 106% | growth (COLO 205 colon): 109% | growth (DU-145 prostate): 107% | growth (K-562 leukemia): 97.4% | growth (MALME-3M melanoma): 88.7% | growth (MDA-MB-231 breast): 94.3% | growth (RXF 393 renal): 98.2% | growth (SF-268 CNS): 96.1% | growth (SF-295 CNS): 100% | growth (SF-539 CNS): 94.7% | growth (M14 melanoma): 111%

Cc1nc2scc(-c3ccccc3)n2c(=O)c1CCO
growth (NCI-H23 lung): 99.6% | growth (NCI-H226 lung): 99.9% | growth (NCI-H322M lung): 103% | growth (HOP-62 NSCLC): 92.5% | growth (NCI-H460 lung): 100% | growth (HOP-92 NSCLC): 84.6% | growth (NCI-H522 lung): 99.1% | growth (A549/ATCC NSCLC): 93.6% | growth (786-0 renal): 106% | growth (COLO 205 colon): 108% | growth (DU-145 prostate): 108% | growth (K-562 leukemia): 98.4% | growth (MALME-3M melanoma): 102% | growth (MDA-MB-231 breast): 97.3% | growth (RXF 393 renal): 106% | growth (SF-268 CNS): 97.5% | growth (SF-295 CNS): 102% | growth (SF-539 CNS): 100% | growth (M14 melanoma): 101%

Nc1ccccc1C#C/C=C\C#Cc1cccc(O)c1
growth (NCI-H23 lung): 97.3% | growth (NCI-H226 lung): 95.4% | growth (NCI-H322M lung): 93.6% | growth (HOP-62 NSCLC): 40.2% | growth (NCI-H460 lung): 34.7% | growth (HOP-92 NSCLC): -30.1% (active) | growth (NCI-H522 lung): 52.9% | growth (A549/ATCC NSCLC): 64.5% | growth (786-0 renal): 61.5% | growth (COLO 205 colon): 81.2% | growth (DU-145 prostate): 73.1% | growth (K-562 leukemia): 30.9% | growth (MALME-3M melanoma): 51.6% | growth (MDA-MB-231 breast): 39.7% | growth (RXF 393 renal): 59% | growth (SF-268 CNS): 65.3% | growth (SF-295 CNS): 40.2% | growth (SF-539 CNS): 42.9% | growth (M14 melanoma): 31.5%
